Test [1] is described as follows: antimalarial activity against Dd2 strain (AID 2302;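 active = growth inhibition above 50% at the single 2 µM test dose, taken to imply half-maximal potency below 2 µM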;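 also: 0% = DMSO untreated growth and 100% = chloroquine plus artemisinin killed control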). Particulars: P. falciparum Dd2 in RBCs, LDH growth readout, 72 h; at 2 µM; active compounds read high.
A short description of test [2]: human hepatoma cell viability loss – ATP luminescence, cytotoxicity control for P. falciparum antimalarial project, primary screen (AID 2303;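 active = inhibition above 50%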;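 also: 0% = DMSO wells and 100% = digitonin-killed cells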). Particulars: HepG2 viability, 24-48 h, at 10 µM, active compounds read high.
The target of test [3] is L-lactate dehydrogenase (Plasmodium falciparum (isolate CDC / Honduras)) (UniProt Q27743). The test can be described thus: PfLDH activity inhibition – cell lysate, 3D7 strain, counter-screen for P. falciparum growth inhibition project (AID 2304).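 Also: 0% = vehicle and 100% = reference inhibitor.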 Particulars: P. falciparum 3D7 crude extract, LDH APAD/NBT absorbance; at 2 µM; active compounds read high.
Chain of L-lactate dehydrogenase (Plasmodium falciparum (isolate CDC / Honduras)) (Q27743 whole entry, looked up): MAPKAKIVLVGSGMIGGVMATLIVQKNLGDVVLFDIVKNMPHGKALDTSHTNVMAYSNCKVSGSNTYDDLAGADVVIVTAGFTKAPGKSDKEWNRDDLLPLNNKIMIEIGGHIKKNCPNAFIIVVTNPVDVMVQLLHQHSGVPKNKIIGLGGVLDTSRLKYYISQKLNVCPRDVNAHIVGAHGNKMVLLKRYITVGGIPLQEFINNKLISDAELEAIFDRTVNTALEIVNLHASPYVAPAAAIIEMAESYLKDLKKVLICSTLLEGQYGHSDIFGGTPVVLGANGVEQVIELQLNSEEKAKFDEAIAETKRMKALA
Test [4] is described as follows: inhibition of 3D7 malaria parasite growth – strain 3D7 (AID 2306).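 Also: 0% = DMSO wells and 100% = chloroquine plus artemisinin control wells.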 Particulars: P. falciparum 3D7 erythrocytic growth, LDH absorbance, 72 h; at 2 µM; active compounds read high.
Test [5] concerns the target Calcium-dependent protein kinase 1 (Plasmodium falciparum (isolate 3D7)) (UniProt P62344). The test can be described thus: PfCDPK1 kinase inhibitors, biochemical, TCAMS library (AID 1159585; cut-off not given, nearly all actives have IC50 up to about 0.98 µM;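 also: inhibitors leave more ATP so luminescence rises with inhibition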). Particulars: recombinant PfCDPK1, Kinase-Glo ATP depletion luminescence.
In test [6] the target is Plasmodium falciparum protein kinase 6 (PK6, PF3D7_1337100) (UniProt Q8IDW1). The test can be described thus: PfPK6 kinase inhibitors, biochemical, TCAMS library (AID 1159586). Particulars: recombinant PfPK6, Kinase-Glo ATP depletion luminescence.
Chain of Plasmodium falciparum protein kinase 6 (PK6, PF3D7_1337100) (Q8IDW1 1-305): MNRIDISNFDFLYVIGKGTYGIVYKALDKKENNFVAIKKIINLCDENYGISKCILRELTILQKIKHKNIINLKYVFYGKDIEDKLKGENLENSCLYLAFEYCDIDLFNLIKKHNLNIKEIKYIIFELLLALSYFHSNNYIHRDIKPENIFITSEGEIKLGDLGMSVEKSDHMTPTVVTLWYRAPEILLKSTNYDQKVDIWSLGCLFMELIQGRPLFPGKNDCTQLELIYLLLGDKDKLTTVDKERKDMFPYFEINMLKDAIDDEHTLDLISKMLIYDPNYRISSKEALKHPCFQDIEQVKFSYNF
Test [7] deals with Protein kinase 7 (PK7), Plasmodium falciparum 3D7 (PF3D7_0213400) (UniProt Q7YTF7). The test can be described thus: inhibition of Plasmodium PK7 catalytic activity – biochemical, TCAMS antimalarial set, Kinase-Glo luminescence (AID 1159587). Particulars: recombinant PfPK7, Kinase-Glo ATP depletion luminescence. (In general: Kinase-Glo measures the ATP left after a reaction by luminescence.)
Chain of Protein kinase 7 (PK7), Plasmodium falciparum 3D7 (PF3D7_0213400) (Q7YTF7 1-343): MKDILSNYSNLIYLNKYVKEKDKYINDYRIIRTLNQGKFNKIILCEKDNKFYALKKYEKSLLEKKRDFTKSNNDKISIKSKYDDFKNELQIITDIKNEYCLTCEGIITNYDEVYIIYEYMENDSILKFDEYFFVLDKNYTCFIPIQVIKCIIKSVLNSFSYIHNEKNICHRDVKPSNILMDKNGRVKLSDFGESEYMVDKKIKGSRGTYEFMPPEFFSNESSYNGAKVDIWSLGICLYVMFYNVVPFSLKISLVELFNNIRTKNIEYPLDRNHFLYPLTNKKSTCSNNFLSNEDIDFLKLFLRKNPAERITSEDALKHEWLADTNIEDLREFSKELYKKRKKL

Test [8] deals with Calcium-dependent protein kinase 4 (Plasmodium falciparum (isolate 3D7)) (UniProt Q8IBS5). The test can be described thus: PfCDPK4 kinase inhibitors, biochemical, TCAMS library (AID 1159588; cut-off not given, nearly all actives have IC50 up to about 0.91 µM). Particulars: recombinant PfCDPK4, Kinase-Glo ATP depletion luminescence.
Chain of Calcium-dependent protein kinase 4 (Plasmodium falciparum (isolate 3D7)) (Q8IBS5 whole entry, looked up): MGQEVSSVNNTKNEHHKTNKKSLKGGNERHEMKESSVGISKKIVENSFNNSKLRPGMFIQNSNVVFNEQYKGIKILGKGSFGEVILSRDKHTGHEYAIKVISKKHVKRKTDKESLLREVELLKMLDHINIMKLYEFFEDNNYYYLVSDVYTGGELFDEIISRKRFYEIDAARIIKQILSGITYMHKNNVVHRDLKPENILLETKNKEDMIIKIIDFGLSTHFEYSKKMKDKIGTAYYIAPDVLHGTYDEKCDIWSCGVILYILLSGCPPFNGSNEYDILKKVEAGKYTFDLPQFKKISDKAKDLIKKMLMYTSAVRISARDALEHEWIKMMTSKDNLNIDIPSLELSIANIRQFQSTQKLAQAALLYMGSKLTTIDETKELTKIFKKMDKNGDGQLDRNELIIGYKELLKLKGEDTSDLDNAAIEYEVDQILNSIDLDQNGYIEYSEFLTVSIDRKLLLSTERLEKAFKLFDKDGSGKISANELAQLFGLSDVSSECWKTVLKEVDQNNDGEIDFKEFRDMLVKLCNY

For some assays here: Results with a measured potency or affinity are listed apart. Calls of active or inactive are those of the source. Unless noted, no rule for the calls is given here.

Chain of Calcium-dependent protein kinase 1 (Plasmodium falciparum (isolate 3D7)) (P62344 whole entry, looked up): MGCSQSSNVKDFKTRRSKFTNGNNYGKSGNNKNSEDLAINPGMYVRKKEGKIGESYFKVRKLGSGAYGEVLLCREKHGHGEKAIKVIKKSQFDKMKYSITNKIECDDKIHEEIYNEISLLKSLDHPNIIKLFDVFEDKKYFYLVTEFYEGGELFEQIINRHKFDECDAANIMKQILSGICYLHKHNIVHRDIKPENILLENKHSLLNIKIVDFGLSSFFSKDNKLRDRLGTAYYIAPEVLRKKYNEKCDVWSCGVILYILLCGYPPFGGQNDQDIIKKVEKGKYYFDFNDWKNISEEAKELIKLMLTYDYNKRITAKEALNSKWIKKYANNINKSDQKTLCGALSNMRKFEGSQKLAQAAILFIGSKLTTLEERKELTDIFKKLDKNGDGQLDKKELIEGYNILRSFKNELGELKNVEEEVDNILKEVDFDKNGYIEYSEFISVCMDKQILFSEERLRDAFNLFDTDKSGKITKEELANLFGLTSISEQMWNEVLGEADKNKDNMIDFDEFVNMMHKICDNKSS

A word on the inhibition: it is the relative decrease from the control value, in per cent. Regarding `COc1ccc(F)cc1-c1csc(N(c2ccc(F)cc2)C2CCNCC2)n1`, the growth inhibition in test [1] was -3% (inactive); in test [4] it was 94% (active). Moreover, the inhibition in test [2] is 15% (inactive); in test [3] it was -1% (inactive). Also, the outcome in test [5], in test [6], in test [7] and in test [8] was inactive.

With `N#Cc1ccc(N(CC(=O)NCCc2ccccc2)CC2CC2)c2ccccc12`, the growth inhibition was 48% (inactive) in test [1] and 99% (active) in test [4]. Also, the inhibition in test [2] was 0% (inactive); in test [3], -3% (inactive). Besides, the result in test [5], in test [6], in test [7] and in test [8] was inactive.

For the molecule `NC(=NCCCCCCN=C(N)/N=C(\N)c1ccc(Cl)cc1)/N=C(\N)c1ccc(Cl)cc1`, the growth inhibition in test [1] is 99% (active); in test [4], 98% (active). The inhibition is 10% (inactive) in test [2] and -9% (inactive) in test [3]. In addition, the outcome in test [5], in test [6], in test [7] and in test [8] was inactive.

For the molecule `CCCN(CCC)CCOC(=O)C(OCC)(c1ccccc1)c1ccccc1`, the values for the growth inhibition in test [1] and in test [4] were 0% (inactive) and 97% (active), respectively. The inhibition in test [2] was -2% (inactive); in test [3], 0% (inactive). In addition, the outcome in test [5], in test [6], in test [7] and in test [8] was inactive.

`COc1nc(N)ncc1C(=O)NC1CN2CCC1CC2` (configuration not stated): the growth inhibition in test [1] is 0% (inactive); in test [4], 92% (active). Also, the figures for the inhibition in test [2] and in test [3] were 26% (inactive) and -1% (inactive), respectively. Also, the outcome in test [5], in test [6], in test [7] and in test [8] was inactive.

In the case of `CN(C)CCCOc1ccc(CN2CCC(c3c[nH]c4ccc(NCC5CCCCC5)cc34)CC2)cc1`, the growth inhibition in test [1] and in test [4] was 99% (active) each time. For the same molecule, the inhibition is 58% (active) in test [2] and 3% (inactive) in test [3]. The outcome in test [5], in test [6], in test [7] and in test [8] was inactive.

Turning to `COc1ccc(C2CNCc3c2cc(OC)c(OC)c3Cl)cc1` (configuration not stated), the growth inhibition in test [1] was 3% (inactive); in test [4], 98% (active). The inhibition was 42% (inactive) in test [2] and 2% (inactive) in test [3]. The outcome in test [5], in test [6], in test [7] and in test [8] was inactive.

Regarding `O=C(C=Cc1cc([N+](=O)[O-])ccc1Cl)NC1CCC(CN2CCC(c3c[nH]c4ccccc34)CC2)CC1` (configuration not stated), the growth inhibition in test [1] is 94% (active); in test [4] it was 102% (active). Also, the inhibition in test [2] was 21% (inactive); in test [3], 1% (inactive). Also, the result in test [5], in test [6], in test [7] and in test [8] was inactive.

On to `COCCNCc1ccc(-c2ccc(CN(C(=O)NC3CCCCC3)C3CCN(Cc4ccccc4)CC3)cc2)cc1`, for which the values for the growth inhibition in test [1] and in test [4] were 84% (active) and 94% (active), respectively. For the same molecule, the inhibition in test [2] is 29% (inactive); in test [3], -1% (inactive). Also, the outcome in test [5], in test [6], in test [7] and in test [8] was inactive.

As to `CC[C@H]1CN2CC[C@H]1C[C@H]2[C@H](O)c1cc(/C=C/c2ccc(F)cc2)nc2ccc(OC)cc12`, the growth inhibition in test [1] and in test [4] was 99% (active) in each case. Moreover, the inhibition in test [2] is 55% (active); in test [3], -1% (inactive). In addition, the result in test [5], in test [6], in test [7] and in test [8] was inactive.

`COC(C(=O)OCCC1CCCN1C)(c1ccccc1)C1CCCCC1` (configuration not stated): the growth inhibition in test [1] was 5% (inactive); in test [4] it was 100% (active). Moreover, the inhibition in test [2] was 3% (inactive); in test [3], 4% (inactive). Moreover, the result in test [5], in test [6], in test [7] and in test [8] was inactive.

As to `COc1ccc2[nH]cc(C3CCN(Cc4ccc(NC(=O)c5ccc(-c6ccccc6)cc5)cc4)CC3)c2c1`, the values for the growth inhibition in test [1] and in test [4] were 72% (active) and 101% (active), respectively. Moreover, the values for the inhibition in test [2] and in test [3] were 24% (inactive) and -6% (inactive), respectively. In addition, the result in test [5], in test [6], in test [7] and in test [8] was inactive.

For the molecule `COc1cccc(O)c1CNCC(O)c1cccc(C(F)(F)F)c1` (configuration not stated), the values for the growth inhibition in test [1] and in test [4] were 96% (active) and 98% (active), respectively. For the same molecule, the inhibition is 31% (inactive) in test [2] and 4% (inactive) in test [3]. Moreover, the result in test [5], in test [6], in test [7] and in test [8] was inactive.

With `CN(C(=O)OCc1ccccc1)C1CCC(CCN2CCC3(CC2)C(=O)NCN3c2cccc(C(F)(F)F)c2)(c2ccccc2)CC1` (configuration not stated), the growth inhibition was 72% (active) in test [1] and 80% (active) in test [4]. Moreover, the inhibition in test [2] is 19% (inactive); in test [3], -2% (inactive). Further, the result in test [5], in test [6], in test [7] and in test [8] was inactive.

As for `O=C(/C=C/c1ccc(Cl)c(Cl)c1)N1CCC(CN2CCC(c3c(-c4ccccc4)[nH]c4ccccc34)CC2)CC1`, the growth inhibition was 99% (active) in test [1] and 101% (active) in test [4]. In addition, the values for the inhibition in test [2] and in test [3] were 43% (inactive) and -8% (inactive), respectively. For the same molecule, the result in test [5], in test [6], in test [7] and in test [8] was inactive.

Turning to `O=C(CCc1ccco1)NC1CCN(CC2(c3ccc(Cl)cc3)CCC2)CC1`, the growth inhibition was 67% (active) in test [1] and 99% (active) in test [4]. Also, the inhibition is -12% (inactive) in test [2] and -2% (inactive) in test [3]. In addition, the outcome in test [5], in test [6], in test [7] and in test [8] was inactive.

Regarding `COCC(=O)N(Cc1ccccc1-c1ccc(CNCCc2ccccc2)cc1)C1CCN(Cc2ccccc2)CC1`, the values for the growth inhibition in test [1] and in test [4] were 86% (active) and 94% (active), respectively. For the same molecule, the inhibition in test [2] was 39% (inactive); in test [3], 1% (inactive). Also, the result in test [5], in test [6], in test [7] and in test [8] was inactive.

In the case of `Cc1ccc(CC(C)NCC(O)c2cccc(C(F)(F)F)c2)c(C)c1` (configuration not stated), the growth inhibition in test [1] and in test [4] was 99% (active) in each case. In addition, the inhibition in test [2] is 3% (inactive); in test [3], -1% (inactive). Besides, the outcome in test [5], in test [6], in test [7] and in test [8] was inactive.

`C/C=C1/CN2CC[C@H]1C[C@H]2[C@H](O)c1ccnc2ccc(OC)cc12`: the results for the growth inhibition in test [1] and in test [4] were 45% (inactive) and 99% (active), respectively. In addition, the inhibition was -16% (inactive) in test [2] and 0% (inactive) in test [3]. Moreover, the outcome in test [5], in test [6], in test [7] and in test [8] was inactive.

The values are drawn from PubChem BioAssay.
